Compound activity: PubChem, several laboratories
The list is not random: actives were taken first. Their share in the collection is about 3.1%.
EBV LMP1 NFkB = inhibitors of Epstein-Barr LMP1-induced NF-kappaB reporter. LMP1-induced NF-kappaB luciferase reporter cells, luminescence. AID 504558. inhibition, % at 12.5 µM. 0.69% of 350,000 active; in the data active = inhibition above about 41%; inconclusive = no clear call, values can overlap the other calls
TWEAK-Fn14 inh = blocks TWEAK-Fn14 interaction in a reporter cell assay. TWEAK-stimulated Fn14 reporter cells, luciferase luminescence, 8 h. inhibition, % at 10 µM. 2% of 360,000 active. AID 1159606; in the data active = inhibition above about 50%
PAX8 inh HTS = inhibitors of PAX8 transcriptional activity in RMG-I cells; RMG-I TPO-luciferase reporter, SteadyGlo, 24 h; 1.2% of 360,000 active; inhibition, % at 12.6 µM;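 active = mean replicate inhibition at least 60% with every replicate also reaching 60%; inconclusive = only one of the two criteria is met; inactive = mean below 60% and not all replicates reaching 60%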;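 also: luciferase light reporting Pax8 driven TPO promoter activity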
EWS-Fli inh = inhibitors of EWS/Fli oncoprotein transcriptional activity; A673 NR0B1-luciferase reporter, viability-normalised; inhibition, % at 12.6 µM; 0.67% of 350,000 active; AID 651661;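 active = mean inhibition of at least 50% after viability correction, with every replicate also passing that limit; inconclusive = mean reaches 50% but only one of two replicates passes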;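 also: firefly luciferase signal divided by Alamar Blue viability fluorescence both relative to DMSO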
TROY signal inh = blocks TROY-dependent signaling in reporter cells; 0.98% of 360,000 active; inhibition, % at 10 µM; AID 1347056; Q293 LMP1-TROYcd NF-kB luciferase reporter, 4 h;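 active = compounds whose plate-normalised and pattern-corrected inhibition of the luciferase reporter signal at the single screening dose is 50% or more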
LGR2 inh = Drosophila LGR2 receptor signaling inhibition; 0.35% of 380,000 active; AID 720647; HEK293 LGR2, CRE-luciferase, bursicon-stimulated, 4 h; inhibition, % at 9.99 µM;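 active = drop in luminescence signal, shown as inhibition above about 50% in the replicate tests, limit read from the data, passing the limit was not always enough; inconclusive = probably only some replicates passing the limit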;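 also: agonist challenge used bursicon conditioned medium at about half maximal strength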
Hits are given with their value; – = inactive; ? = inconclusive; · = no result shown.

SMILES	EBV LMP1 NFkB	TWEAK-Fn14 inh	PAX8 inh HTS	EWS-Fli inh	TROY signal inh	LGR2 inh
O=C(CF)N(O)c1ccc(C=Cc2ccccc2)cc1	88	–	–	–	–	58
O=C(Cc1ccccc1)N1CCN(Cc2ccccn2)CC1	–	92	–	·	–	–
CN(C)CC#Cc1ccc([C@@H]2[C@@H](CO)N3CCCCN(C(=O)Cc4ccccn4)C[C@H]23)cc1	·	·	–	–	·	–
O=C1CNC[C@@H]2[C@H](c3ccc(Br)cc3)[C@H](CO)N12	·	·	–	–	·	–
CC(C)c1ccc(N2C(=O)CC(=O)NC2=O)cc1	–	–	–	–	–	–
O=c1oc2ccccc2c(O)c1[C@H]1c2ccc(O)cc2Oc2c1c(=O)oc1ccccc21	–	–	–	–	65	–
O=C(Cc1cccnc1)N1CCCCN2[C@H](C1)[C@H](c1ccc(C#CC3CC3)cc1)[C@@H]2CO	·	·	–	–	·	·
O=C(NC[C@H]1CC[C@@H]2NC[C@@H]2O1)C1CCCC1	·	·	–	–	·	·
CC=Cc1ccc2n(c1=O)C[C@H]1[C@H](CO)[C@@H](C(=O)N(C)C)[C@@H]2N1C (mixture of isomers)	·	·	·	–	·	–
CCC(C)NC(=O)c1c(N)n(CC2CCCO2)c2nc3ccccc3nc12 (centres undefined)	–	–	·	·	–	·
COc1cc(/C=C/c2nc3ccccc3c(=O)n2-c2cccc(O)c2)ccc1O	–	–	–	–	–	–
O=[N+]([O-])c1cc(Cl)c(O)c(-[n+]2c(-c3ccccc3)cc(-c3ccccc3)cc2-c2ccccc2)c1	–	–	–	–	–	–
CCOC(=O)[C@]12Cc3cc(Cl)ccc3[C@H]1N(C1CCCCC1)C(=O)c1ccccc12	·	90	·	·	57	·
CN1[C@@H](CO)[C@@H]2c3ccccc3NC[C@@H]21	·	·	–	–	·	–
COc1ccc(C#Cc2ccc([C@@H]3[C@H](CO)N4CCCCN(C(=O)Cc5ccccc5)C[C@@H]34)cc2)cc1	·	·	–	–	·	–
CCOc1ccc(-n2c(O)c(C=Nc3ccc(N4CCOCC4)cc3)c(=O)[nH]c2=O)cc1	–	91	·	·	·	·
O=[N+]([O-])c1ccc(C[n+]2c(-c3ccccc3)cc(-c3ccccc3)cc2-c2ccccc2)cc1	–	–	79	–	–	–
O=C(O)c1nn(Cc2ccc(Cl)cc2Cl)c2ccccc12	–	–	–	–	–	63
O=C1NCN(c2ccccc2)C12CCN(C(c1ccccc1)c1nnnn1-c1ccc3c(c1)OCCO3)CC2 (centres undefined)	·	–	–	–	–	–
O=c1[nH]c2ccccc2n1C1CCN(C(c2nnnn2-c2ccc3c(c2)OCCO3)C2CC2)CC1 (centres undefined)	·	–	86	–	–	–
NC1=C([N+](=O)[O-])C(c2ccc3c(c2)OCO3)c2c(c3ccccc3oc2=O)O1 (centres undefined)	·	·	–	–	·	–
N#Cc1cccc(-c2ccc([C@H]3[C@@H](CO)N4CCCCN(C(=O)Cc5ccccc5)C[C@H]34)cc2)c1	·	·	–	–	·	–
COc1ccc(OC(=O)N(C)C[C@H]2OCc3ccccc3-c3c(n(C)c4ccccc34)C(=O)N([C@H](C)CO)C[C@@H]2C)cc1	·	·	·	–	·	–
CC(=O)OCC12CC(OC(=O)CC(C)C)C(C)=CC1OC1C(O)C(OC(C)=O)C2(C)C12CO2 (centres undefined)	88	93	102	–	82	101
O=C(Cc1ccccn1)N1CCCCN2[C@H](C1)[C@@H](c1ccc(C#Cc3ccccc3)cc1)[C@@H]2CO	·	·	–	–	·	–
SMILES	EBV LMP1 NFkB	TWEAK-Fn14 inh	PAX8 inh HTS	EWS-Fli inh	TROY signal inh	LGR2 inh
COc1cc(/C=C/c2nc3ccccc3c(=O)n2-c2ccccc2O)ccc1O	–	56	–	–	–	–
CCCNC(=O)[C@@H]1[C@@H](CO)[C@@H]2Cn3c(cccc3=O)[C@@H]2N1CC	·	·	·	–	·	–
O=C(Cc1cccnc1)N1CCCCN2[C@H](CO)[C@H](c3ccc(C#CC4CC4)cc3)[C@H]2C1	·	·	–	–	·	·
CCOC(=O)[C@]12Cc3cc(OC)ccc3[C@H]1N(C1CCCCC1)C(=O)c1ccccc12	·	66	76	57	–	50
O=c1[nH]c(CN2CC=C(c3ccccc3)CC2)nc2cc(C(F)(F)F)ccc12	44	–	·	·	–	·
O=C(C1CC1)N1C[C@@H]2N[C@H](C1)[C@@H]2c1ccc(-c2ccncc2)cc1	·	·	85	80	·	65
Cc1ccccc1-n1c(O)c(/C=C2/C(c3ccccc3)=Nc3ccccc32)c(=O)[nH]c1=O	–	56	–	–	–	–
C=CCN1C(=S)N[C@@H]2c3ccccc3O[C@@]1(C)[C@@H]2C(=O)OCC	·	·	–	–	·	·
O=C(C1CC1)N1C[C@@H]2N[C@H](C1)C2c1ccc(-c2cncnc2)cc1 (some centres undefined)	·	·	–	–	·	–
O=c1[nH]c2ccccc2n1C1CCN(C(c2cccs2)c2nnnn2-c2ccc3c(c2)OCCO3)CC1 (centres undefined)	·	–	96	–	–	–
COC(=O)[C@@H]1[C@@H](CO)[C@@H]2Cn3c(ccc(C4=CCCCC4)c3=O)[C@H]1N2CC1CCCCC1	·	·	·	–	·	–
O=C(O)[C@@H]1[C@@H](CO)[C@@H]2Cn3c(ccc(-c4ccncc4)c3=O)[C@H]1N2C(=O)C1CCC1	·	·	·	–	·	–
Cc1cccc(-n2c(O)c(/C=C3/C(c4ccccc4)=Nc4ccccc43)c(=O)[nH]c2=O)c1	–	53	–	–	–	–
COc1ccc2[nH]c(C)c(CCNCc3cc(OC)c4c(c3)OCO4)c2c1	–	–	–	–	64	–
CC1OC(OC2C=C3CCC4C(CCC5(C)C(c6ccc(=O)oc6)CCC45O)C3(C)CC2)C(O)C(OC2OC(CO)C(O)C(O)C2O)C1O (centres undefined)	89	86	106	?	–	85
CCC(C)NC(=O)c1c(N)n(Cc2ccc3c(c2)OCO3)c2nc3ccccc3nc12 (centres undefined)	–	–	–	·	57	·
O=C1CC(=O)N(c2ccc(Cl)cc2)C(=O)N1	64	–	–	–	–	–
C=C1C(=O)OC2CC3(C)OC3C3OC3C3=CC(OC3=O)C12 (centres undefined)	·	–	·	58	–	·
COC(=O)C1=Nc2ccccc2/C1=C\c1c(O)n(-c2cc(OC)ccc2OC)c(=O)[nH]c1=O	–	60	–	–	–	–
COC(=O)[C@@H]1[C@@H](CO)[C@@H]2Cn3c(ccc(-c4ccccc4F)c3=O)[C@H]1N2Cc1cccnc1	·	·	–	–	·	–
CC(CCN1CC1)=NNC(=O)Nc1cccc2ccccc12	–	58	–	–	–	–
O=C(Cc1ccccc1)N1CCN(Cc2ccc(Cl)cc2)CC1	–	–	–	–	–	–
COc1ccc(O)c2c(=O)c3c(OC)cc4c(c3oc12)C1C=COC1O4 (centres undefined)	64	–	·	–	–	–
CC=Cc1ccc2n(c1=O)C[C@H]1[C@H](CO)[C@@H](C(=O)OC)[C@@H]2N1S(=O)(=O)c1cccc(C)c1 (mixture of isomers)	·	·	·	–	·	–
